Laboratory results from PubChem BioAssay (NCATS).
Results filed as inconclusive are left out. Calls of active or inactive are those of the source. The call rests on the fitted dose curve; in most records, active means well fitted inhibition curve with a large enough effect; inconclusive means small, poorly fitted or top-dose-only effect; inactive means flat fitted curve, though single readings scatter.

Legend:
[1] = qHTS profiling for inhibitors of Plasmodium falciparum proliferation (AID 504749);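 further: 0% = DMSO vehicle and full inhibition = artemisinin control; nearly all actives have a fitted effect of over 60% in size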; details: P. falciparum in erythrocytes, SYBR Green DNA, 72 h, at 28.7 µM (top of the series)
Outline: (§1)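 Quantitative HTS: compounds pinned into medium, infected erythrocytes added (0.3% parasitemia, 2.5% hematocrit), 72 h culture at 37 C under 5% CO2. Saponin/Triton lysis with SYBR Green I, overnight RT, then fluorescence read.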

3D7 = experiment: as above; details: P. falciparum in erythrocytes, SYBR Green DNA, 72 h; series mostly up to 28.7 µM
Outline: as §1

7G8 = experiment: as above; details: P. falciparum in erythrocytes, SYBR Green DNA, 72 h; series mostly up to 28.7 µM
Outline: as §1

AA1029 = experiment: as above; details: P. falciparum in erythrocytes, SYBR Green DNA, 72 h; series mostly up to 28.7 µM
Outline: as §1

AS120 = experiment: as above; details: P. falciparum in erythrocytes, SYBR Green DNA, 72 h; series mostly up to 28.7 µM
Outline: as §1

ATS189 = experiment: as above; details: P. falciparum in erythrocytes, SYBR Green DNA, 72 h; series mostly up to 28.7 µM
Outline: as §1

ATS95 = experiment: as above; details: P. falciparum in erythrocytes, SYBR Green DNA, 72 h; series mostly up to 28.7 µM
Outline: as §1

C2A = experiment: as above; details: P. falciparum in erythrocytes, SYBR Green DNA, 72 h; series mostly up to 28.7 µM
Outline: as §1

CP185 = experiment: as above; details: P. falciparum in erythrocytes, SYBR Green DNA, 72 h; series mostly up to 28.7 µM
Outline: as §1

CP191 = experiment: as above; details: P. falciparum in erythrocytes, SYBR Green DNA, 72 h; series mostly up to 28.7 µM
Outline: as §1

CP192 = experiment: as above; details: P. falciparum in erythrocytes, SYBR Green DNA, 72 h; series mostly up to 28.7 µM
Outline: as §1

CP194 = experiment: as above; details: P. falciparum in erythrocytes, SYBR Green DNA, 72 h; series mostly up to 28.7 µM
Outline: as §1

CP201 = experiment: as above; details: P. falciparum in erythrocytes, SYBR Green DNA, 72 h; series mostly up to 28.7 µM
Outline: as §1

CP203 = experiment: as above; details: P. falciparum in erythrocytes, SYBR Green DNA, 72 h; series mostly up to 28.7 µM
Outline: as §1

CP211 = experiment: as above; details: P. falciparum in erythrocytes, SYBR Green DNA, 72 h; series mostly up to 28.7 µM
Outline: as §1

CP215 = experiment: as above; details: P. falciparum in erythrocytes, SYBR Green DNA, 72 h; series mostly up to 28.7 µM
Outline: as §1

CP217 = experiment: as above; details: P. falciparum in erythrocytes, SYBR Green DNA, 72 h; series mostly up to 28.7 µM
Outline: as §1

CP237 = experiment: as above; details: P. falciparum in erythrocytes, SYBR Green DNA, 72 h; series mostly up to 28.7 µM
Outline: as §1

CP238 = experiment: as above; details: P. falciparum in erythrocytes, SYBR Green DNA, 72 h; series mostly up to 28.7 µM
Outline: as §1

CP247 = experiment: as above; details: P. falciparum in erythrocytes, SYBR Green DNA, 72 h; series mostly up to 28.7 µM
Outline: as §1

CCOC(N)=O
inactive: activity, negative = inhibition ([1]; parasite line A) 8.86% | activity, negative = inhibition ([1]; parasite line B) 9.69% | Potency (3D7) | Potency (7G8) | Potency (AA1029) | Potency (AS120) | Potency (ATS189) | Potency (ATS95) | Potency (C2A) | Potency (CP185) | outcome (CP191) | outcome (CP192) | outcome (CP194) | outcome (CP201) | Potency (CP203) | outcome (CP211) | Potency (CP215) | outcome (CP217) | Potency (CP237) | Potency (CP238) | Potency (CP247)

CCOC(=O)c1cccnc1
inactive: activity, negative = inhibition ([1]; parasite line A) 7.9% | activity, negative = inhibition ([1]; parasite line B) 13.9% | Potency (3D7) | Potency (7G8) | Potency (AA1029) | Potency (AS120) | Potency (ATS189) | Potency (ATS95) | Potency (C2A) | Potency (CP185) | outcome (CP191) | outcome (CP192) | outcome (CP194) | outcome (CP201) | Potency (CP203) | outcome (CP211) | Potency (CP215) | outcome (CP217) | Potency (CP237) | Potency (CP238) | Potency (CP247)

Cc1cc(=O)[nH]c(=S)[nH]1
inactive: activity, negative = inhibition ([1]; parasite line A) 10.7% | activity, negative = inhibition ([1]; parasite line B) 5.6% | Potency (3D7) | Potency (7G8) | Potency (AA1029) | Potency (AS120) | Potency (ATS189) | Potency (ATS95) | Potency (C2A) | Potency (CP185) | outcome (CP191) | outcome (CP192) | outcome (CP194) | outcome (CP201) | Potency (CP203) | outcome (CP211) | Potency (CP215) | outcome (CP217) | Potency (CP237) | Potency (CP238) | Potency (CP247)

O=C(NCN1CCOCC1)c1cnccn1
inactive: activity, negative = inhibition ([1]; parasite line A) -8.14% | activity, negative = inhibition ([1]; parasite line B) 11.7% | Potency (3D7) | Potency (7G8) | Potency (AA1029) | Potency (AS120) | Potency (ATS189) | Potency (ATS95) | Potency (C2A) | Potency (CP185) | outcome (CP191) | outcome (CP192) | outcome (CP194) | outcome (CP201) | Potency (CP203) | outcome (CP211) | Potency (CP215) | outcome (CP217) | Potency (CP237) | Potency (CP238) | Potency (CP247)

Cc1ccc(C(C)C)c(O)c1
inactive: activity, negative = inhibition ([1]; parasite line A) 4.16% | activity, negative = inhibition ([1]; parasite line B) -10.5% | Potency (3D7) | Potency (7G8) | Potency (AA1029) | Potency (AS120) | Potency (ATS189) | Potency (ATS95) | Potency (C2A) | Potency (CP185) | outcome (CP191) | outcome (CP192) | outcome (CP194) | outcome (CP201) | Potency (CP203) | outcome (CP211) | Potency (CP215) | outcome (CP217) | Potency (CP237) | Potency (CP238) | Potency (CP247)

O=C(/C=C/c1ccccc1)OCc1ccccc1
inactive: activity, negative = inhibition ([1]; parasite line A) 4.66% | activity, negative = inhibition ([1]; parasite line B) -29.4% | Potency (3D7) | Potency (7G8) | Potency (AA1029) | Potency (AS120) | Potency (ATS189) | Potency (ATS95) | Potency (C2A) | Potency (CP185) | outcome (CP191) | outcome (CP192) | outcome (CP194) | outcome (CP201) | Potency (CP203) | outcome (CP211) | Potency (CP215) | outcome (CP217) | Potency (CP237) | Potency (CP238) | Potency (CP247)

Cc1cc(NC(=O)C2=C(O)c3ccccc3S(=O)(=O)N2C)no1
inactive: activity, negative = inhibition ([1]; parasite line A) 12.7% | activity, negative = inhibition ([1]; parasite line B) -1.12% | Potency (3D7) | Potency (7G8) | Potency (AA1029) | Potency (AS120) | Potency (ATS189) | Potency (ATS95) | Potency (C2A) | Potency (CP185) | outcome (CP191) | outcome (CP192) | outcome (CP194) | outcome (CP201) | Potency (CP203) | outcome (CP211) | Potency (CP215) | outcome (CP217) | Potency (CP237) | Potency (CP238)

O=C(CCBr)N1CCN(C(=O)CCBr)CC1
inactive: activity, negative = inhibition ([1]; parasite line A) 10% | activity, negative = inhibition ([1]; parasite line B) -0.0848% | Potency (3D7) | Potency (7G8) | Potency (AA1029) | Potency (AS120) | Potency (ATS189) | Potency (ATS95) | Potency (C2A) | Potency (CP185) | outcome (CP191) | outcome (CP192) | outcome (CP194) | outcome (CP201) | Potency (CP203) | outcome (CP211) | Potency (CP215) | outcome (CP217) | Potency (CP237) | Potency (CP238) | Potency (CP247)

COc1cc(C(=O)NCCCCCC(=O)O)cc(OC)c1OC
inactive: activity, negative = inhibition ([1]; parasite line A) 8.13% | activity, negative = inhibition ([1]; parasite line B) 13.6% | Potency (3D7) | Potency (7G8) | Potency (AA1029) | Potency (AS120) | Potency (ATS189) | Potency (ATS95) | Potency (C2A) | Potency (CP185) | outcome (CP191) | outcome (CP192) | outcome (CP194) | outcome (CP201) | Potency (CP203) | outcome (CP211) | Potency (CP215) | outcome (CP217) | Potency (CP237) | Potency (CP238) | Potency (CP247)

C[C@@H]1O[C@@H](OC[C@H]2O[C@@H](Oc3c(-c4ccc(O)c(O)c4)oc4cc(O)cc(O)c4c3=O)[C@H](O)[C@@H](O)[C@@H]2O)[C@H](O)[C@H](O)[C@H]1O
inactive: activity, negative = inhibition ([1]; parasite line A) 3.3% | activity, negative = inhibition ([1]; parasite line B) 8.33% | Potency (3D7) | Potency (7G8) | Potency (AA1029) | Potency (AS120) | Potency (ATS189) | Potency (ATS95) | Potency (C2A) | Potency (CP185) | outcome (CP191) | outcome (CP192) | outcome (CP194) | outcome (CP201) | Potency (CP203) | outcome (CP211) | Potency (CP215) | outcome (CP217) | Potency (CP237) | Potency (CP238) | Potency (CP247)

CCN(CC)C(=O)c1cccc(C)c1
inactive: activity, negative = inhibition ([1]; parasite line A) 7.82% | activity, negative = inhibition ([1]; parasite line B) 6.22% | Potency (3D7) | Potency (7G8) | Potency (AA1029) | Potency (AS120) | Potency (ATS189) | Potency (ATS95) | Potency (C2A) | Potency (CP185) | outcome (CP191) | outcome (CP192) | outcome (CP194) | outcome (CP201) | Potency (CP203) | outcome (CP211) | Potency (CP215) | outcome (CP217) | Potency (CP237) | Potency (CP238) | Potency (CP247)

O=C(O)CCC(=O)O
inactive: activity, negative = inhibition ([1]; parasite line A) 10.3% | activity, negative = inhibition ([1]; parasite line B) 13.7% | Potency (3D7) | Potency (7G8) | Potency (AA1029) | Potency (AS120) | Potency (ATS189) | Potency (ATS95) | Potency (C2A) | Potency (CP185) | outcome (CP191) | outcome (CP192) | outcome (CP194) | outcome (CP201) | Potency (CP203) | outcome (CP211) | Potency (CP215) | outcome (CP217) | Potency (CP237) | Potency (CP238) | Potency (CP247)
